Measured values: the supplement of paper PMC12645437, “Orthogonal IMiD-Degron Pairs Induce Selective Protein Degradation in Cells” (ACS Chemical Biology, 2025)
In all, about 8,300 sequences were measured (“log2 fold change of degron read counts, EGFP-low vs EGFP+ sorted cells (limma voom), compound-induced degradation”: median about -1.1, highest 2% from about 3.2 on). The full list was thinned out, with the highest values kept by preference.

Target: T1, CRBN, Q96SW2
T1 chain: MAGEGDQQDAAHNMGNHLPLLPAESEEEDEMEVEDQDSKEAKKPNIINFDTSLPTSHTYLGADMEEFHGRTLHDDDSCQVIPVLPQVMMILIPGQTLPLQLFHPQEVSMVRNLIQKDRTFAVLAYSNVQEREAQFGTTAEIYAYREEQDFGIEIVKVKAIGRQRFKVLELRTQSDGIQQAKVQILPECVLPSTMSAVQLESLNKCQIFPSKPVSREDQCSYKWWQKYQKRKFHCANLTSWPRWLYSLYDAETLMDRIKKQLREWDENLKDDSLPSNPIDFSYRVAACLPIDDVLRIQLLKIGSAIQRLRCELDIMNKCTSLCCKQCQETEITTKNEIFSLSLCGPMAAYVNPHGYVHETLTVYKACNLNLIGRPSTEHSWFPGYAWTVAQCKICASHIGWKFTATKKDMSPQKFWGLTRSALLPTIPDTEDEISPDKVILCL
Test: log2 fold change of degron read counts, EGFP-low vs EGFP+ sorted cells (limma voom), compound-induced degradation; higher = more compound-induced degradation of the degron-EGFP fusion; degrons are variants of IKZF1/3 zinc finger 2; compound dose not given here
Settings: Jurkat, 18 h

[1] = compound: compound 19 (5-tert-butyl-thalidomide)
[2] = compound: compound 22 (5-morpholino-thalidomide)
[3] = compound: compound 33 (diphenyl IMiD analogue)
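Note: pooled lentiviral library of zinc finger degron-EGFP fusions in mCherry-positive Jurkat cells, FACS-sorted after compound exposure, with degron abundance counted by next-generation sequencing.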

Sequence	log2 fold change of degron read counts [1]	log2 fold change of degron read counts [2]	log2 fold change of degron read counts [3]	log2 fold change of degron read counts (compound: thalidomide)
LQCPICGFRCTQKGNLLRHIKL [46L_47Q_49P_50I_52G_53F_54R_55C_67L_, Q9UKT9]	0.322	1.54	0.782	3.35
LRCPICGFRCTQKGNLLRHIKL [46L_47R_49P_50I_52G_53F_54R_55C_67L_, Q9UKT9]	-0.000253	-0.254	0.655	1.06
LDCPICGFRCTQKGNLLRHIKL [46L_47D_49P_50I_52G_53F_54R_55C_67L_, Q9UKT9]	2	0.931	1.11	2.55
LECPICGFRCTQKGNLLRHIKL [46L_47E_49P_50I_52G_53F_54R_55C_67L_, Q9UKT9]	1.29	0.491	2.73	3.62
LTCPICGFRCTQKGNLLRHIKL [46L_47T_49P_50I_52G_53F_54R_55C_67L_, Q9UKT9]	1.45	2.61	1.91	2.92
LQCPICGFICTQKGNLLRHIKL [46L_47Q_49P_50I_52G_53F_54I_55C_67L_, Q9UKT9]	-0.0184	2.22	2.06	3.45
LSCPICGFICTQKGNLLRHIKL [46L_47S_49P_50I_52G_53F_54I_55C_67L_, Q9UKT9]	1.06	1.05	1.47	0.848
LYCPICGFRCTQKGNLLRHIKL [46L_47Y_49P_50I_52G_53F_54R_55C_67L_, Q9UKT9]	3.08	3.4	1.5	1.15
LLCPICGFRCTQKGNLLRHIKL [46L_47L_49P_50I_52G_53F_54R_55C_67L_, Q9UKT9]	0.662	-0.346	0.856	2.44
LMCPICGFRCTQKGNLLRHIKL [46L_47M_49P_50I_52G_53F_54R_55C_67L_, Q9UKT9]	0.588	1.13	2.13	2
LVCPICGFRCTQKGNLLRHIKL [46L_47V_49P_50I_52G_53F_54R_55C_67L_, Q9UKT9]	1.86	3.01	1.42	3.2
LTCPICGFICTQKGNLLRHIKL [46L_47T_49P_50I_52G_53F_54I_55C_67L_, Q9UKT9]	-0.0311	0.718	1.67	1.78
FLCPQCGATFTQKGNLLRHIKL [46F_47L_49P_50Q_52G_53A_54T_55F_67L_, Q9UKT9]	-3.01	-2.75	-0.206	-0.949
FLCEICGHMFTQKGNLLRHIKL [46F_47L_49E_50I_52G_53H_54M_55F_67L_, Q9UKT9]	-2.82	-2.78	-2.56	-2.3
FGCPICGRGFTQKGNLLRHIKL [46F_47G_49P_50I_52G_53R_54G_55F_67L_, Q9UKT9]	2.07	-0.191	0.245	-0.872
FTCPQCGATFTQKGNLLRHIKL [46F_47T_49P_50Q_52G_53A_54T_55F_67L_, Q9UKT9]	-2	-0.214	1.22	0.676
FTCNQCGAIFTQKGNLLRHIKL [46F_47T_49N_50Q_52G_53A_54I_55F_67L_, Q9UKT9]	-2.47	-2.59	-1.37	-1.93
FVCPQCGAEFTQKGNLLRHIKL [46F_47V_49P_50Q_52G_53A_54E_55F_67L_, Q9UKT9]	-2.41	-1.67	-0.946	-0.352
